Compound activity (PubChem)
Hits are enriched below; roughly 3.4% of the tested compounds scored in any of these assays.
ADAM10 inh: inhibitors of human ADAM10 | O14672 | hit rate 0.62% among 370,000 | AID 720582 | inhibition, % at 7 µM | recombinant ADAM10, EDANS/DABCYL FRET peptide cleavage, 3 h;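 active = inhibition above a per-campaign cutoff equal to the mean of compounds falling between control-based bounds plus 3 SD, cut at about 20% in these data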
KLK7 zymogen act: proKLK7 (human) activation, primary screen; P49862; purified proKLK7, EDANS-DABCYL substrate fluorescence; 100% is mature enzyme control, 0% vehicle; activation, % at 7 µM; hit rate 0.9% among 370,000; AID 652039;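 active = activation above the mean of all tested compounds plus 3 SD, computed per campaign excluding outliers beyond control limits, cut at about 13% in these data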
CendR NRP1 mod: modulators of CendR peptide binding to human neuropilin-1 | FAM-RPARPAR peptide binding to NRP-1, fluorescence polarization | hit rate 0.85% among 360,000 | inhibition, % at 25 µM;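 active = inhibition or corrected inhibition above about 18%, plus a signal ratio from 0.5 to 1.5, limit read from the data, passing the limit was not always enough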
sPLA2-III inh: Inhibits HGIII-sPLA2 liposome hydrolysis, primary screen | inhibition, % at 12.2 µM | AID 743126 | QFRET BODIPY PC-A2 liposome hydrolysis, fluorescence | Q9NZ20 | hit rate 0.56% among 370,000;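 active = inhibition above mean plus 3 SD of compounds lying within the high and low control bounds, cut at about 19% in these data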
ADAM17 inh: inhibitors of human ADAM17; P78536; recombinant ADAM17, EDANS/DABCYL FRET peptide cleavage; inhibition, % at 6.95 µM; hit rate 0.83% among 370,000; AID 720648;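 active = inhibition above the mean of compounds lying between control limits plus 3 SD, set per campaign, cut at about 8.5% in these data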
Target sequence (P78536 215-824 limits assumed): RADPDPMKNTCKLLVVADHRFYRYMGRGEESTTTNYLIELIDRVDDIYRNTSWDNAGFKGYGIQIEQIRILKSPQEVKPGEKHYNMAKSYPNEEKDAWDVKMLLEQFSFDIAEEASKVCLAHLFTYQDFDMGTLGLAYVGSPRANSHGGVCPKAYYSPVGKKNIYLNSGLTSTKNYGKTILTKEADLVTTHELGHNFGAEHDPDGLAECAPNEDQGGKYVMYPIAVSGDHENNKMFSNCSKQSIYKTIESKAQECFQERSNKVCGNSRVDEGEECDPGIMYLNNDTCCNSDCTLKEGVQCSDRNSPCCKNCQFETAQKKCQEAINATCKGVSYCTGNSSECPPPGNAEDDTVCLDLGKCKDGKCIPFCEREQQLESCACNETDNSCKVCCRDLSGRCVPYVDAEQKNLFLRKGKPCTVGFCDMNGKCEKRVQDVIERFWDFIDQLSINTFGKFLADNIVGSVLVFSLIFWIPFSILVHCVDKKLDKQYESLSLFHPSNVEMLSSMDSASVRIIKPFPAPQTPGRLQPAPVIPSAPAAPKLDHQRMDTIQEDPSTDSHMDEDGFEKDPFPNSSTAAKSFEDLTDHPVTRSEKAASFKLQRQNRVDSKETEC
Hits are given with their value; . = inactive; / = not tested or not shown.

SMILES | ADAM10 inh | KLK7 zymogen act | CendR NRP1 mod | sPLA2-III inh | ADAM17 inh
Cc1cnc(C(=O)OCC(=O)Nc2sc3c(c2C#N)CCC3)cn1 | . | . | 38 | . | .
CC(=O)OCC(=O)NCC1CCN(C(=O)C(=O)c2cc3ccccc3o2)CC1 | . | . | / | . | .
c1csc(-c2nc3nc4ccccc4nc3n2Cc2ccc3c(c2)OCO3)c1 | . | . | . | . | .
COc1ccc(-n2nnnc2SC(C)C(=O)NC2CCCC2)cc1 (stereo unspecified) | . | . | 20.3 | . | .
N#Cc1ccc2c(c1)NC(=O)C1CCCN21 (stereo unspecified) | . | . | . | . | .
CCOc1ccc(N=Cc2ccc(N(C)C)cc2)c(O)c1 | / | / | . | / | /
CCn1c(SCC(=O)c2ccccc2)nnc1-c1cccs1 | . | . | 31.8 | . | .
O=C(COc1ccc(S(=O)(=O)N2CCCC2)cc1)Nc1ccc2c(c1)OCCO2 | . | . | 36.4 | . | .
N#Cc1sc2nc(N3CCCCC3)c3c(c2c1N)CCCC3 | . | . | . | . | .
CN1OC[C@@H]2CN(Cc3ccccc3)[C@H](c3cccc(Oc4ccccc4)c3)C[C@@H]21 | . | . | 25.1 | . | .
Oc1c(Br)cc(Br)cc1/C=N/NC(=S)N[C@H]1CC2C=CC1C2 (stereo partly specified) | . | . | . | 45.3 | .
Cc1ccc(-c2nnc3n2N=C(c2ccc(-c4ccccc4)cc2)CS3)cc1 | . | . | / | . | .
COc1ccc(-n2nc3c(N)n[nH]c3cc2=O)cc1 | . | . | 29 | . | .
CC(C)C1=C2CCCCC2NC(=O)N1 (stereo unspecified) | . | . | 28.2 | . | .
O=C(Nc1ccccc1Cl)NC1(C(=O)NCc2cccnc2)CCCCC1 | . | . | 25 | . | .
O=C(Cc1ccc([N+](=O)[O-])cc1)Nc1cccc(C(=O)N2CCCCC2)c1 | . | . | 26 | . | .
CC(=O)c1sc(N2CCOCC2)nc1-c1ccccc1 | . | . | 30 | . | .
CC(C)(C)OC(=O)[C@H](Cc1ccccc1)NC(=O)c1nc[nH]c1C(=O)N1CCN(C(=O)OC(C)(C)C)CC1 | . | . | 27 | . | .
O=S(=O)(Nc1ccc(N=Nc2ccc(O)c3ccccc23)cc1)c1ccccc1 | . | . | . | . | 14.3
COc1ccccc1CNC(=O)c1cc(-c2ccccc2)nn1CC1CC(c2cccc([N+](=O)[O-])c2)=NO1 (stereo unspecified) | 20 | . | . | . | .
CN1CCCN(C(=O)CN2C(=O)CC(C)(C)S(=O)(=O)c3ccccc32)CC1 | . | . | / | . | .
O=C(CC1SC(=Nc2cccc3ccccc23)N(Cc2ccccn2)C1=O)Nc1ccccc1Br (stereo unspecified) | . | . | . | . | .
CCCNC(=O)c1c(N)n(-c2cccc(OC)c2)c2nc3ccccc3nc12 | . | . | . | . | .
CC(C)NCC(O)Cn1c2c(c3ccccc31)CCc1c-2cnn1-c1ccccc1 (stereo unspecified) | . | . | . | 21 | .
C/C(=N/NC(=O)CSc1nnc(SCc2ccc(C)cc2)s1)c1cccc(O)c1 | . | . | / | . | .
SMILES | ADAM10 inh | KLK7 zymogen act | CendR NRP1 mod | sPLA2-III inh | ADAM17 inh
CCOc1ccc(/C=C2/Sc3ccc(C(=O)NCC4CCCO4)cc3N(C)C2=O)cc1OC (stereo unspecified) | . | . | 27 | . | .
O=S1(=O)CCOCC(CO)N1Cc1cccc(Br)c1 (stereo unspecified) | . | . | / | . | .
CC(C)c1ccc(OC[C@@H](O)CN2CCC(C(O)(c3ccccc3)c3ccccc3)CC2)cc1 | . | . | / | . | .
COc1cc(C(=O)NC(C)Cc2ccccn2)ccc1OC1CCN(C(C)=O)CC1 (stereo unspecified) | . | . | 20 | . | .
O=C(N[C@@H](Cc1ccccc1)C(=O)OCc1ccccc1)c1nc[nH]c1C(=O)NC(c1ccccc1)c1ccccc1 | . | . | 27 | . | .
COc1ccc(C2=CC(=O)C[C@H](c3ccc(OC)c(OC)c3)C2)cc1 | . | . | 21 | . | .
c1ccc(Cc2cnc(N3CCN(Cc4csc5ccccc45)CC3)nc2)cc1 | . | . | / | . | .
COc1ccc(NC2=CC(=O)CC(c3ccccc3)C2)c(OC)c1 (stereo unspecified) | . | . | . | . | .
CCNC(=S)NNC(=O)c1cnccn1 | . | . | / | . | .
COC(=O)CN1C(c2ccc(OC)cc2)=Nc2ccc(Cl)cc2C1c1ccccc1 (stereo unspecified) | . | . | . | . | .
O=c1[nH]n2c(C(F)(F)F)cc(C3CC3)nc2c1N=Nc1ccccc1 | . | . | 24 | . | .
Nc1ncnc2[nH]c(=S)[nH]c12 | . | . | 29 | . | .
C/C=C/c1cccc(-c2nc(C(=O)N3CCCCC3)cc3c2[C@H](CCO)N(C(=O)NC(C)C)C3)c1 | . | . | 22 | . | .
CC(C)(C)C(=O)NC(=S)Nc1ccc(Cl)c(C(=O)O)c1 | . | . | . | . | .
COc1ccc(Cn2ccc3ccc(-c4ccc5ccn(C(=O)c6ccccc6)c5c4)cc32)cc1 | . | . | / | . | .
S=C(NCCCNC(=S)Nc1ccccc1)Nc1ccccc1 | . | . | 48 | . | .
COC(=O)c1ccccc1NS(=O)(=O)c1ccc2c(c1)oc(=O)n2C | . | . | . | . | .
CCCCOCCCNC(=O)C[C@H]1C[C@@]2(C(=O)OC)C(=C[C@H](C(C)C)O[C@@H]2C2CC2)N(Cc2ccc3c(c2)OCO3)C1=O | . | . | / | . | .
CCCc1cc(=O)oc2c3c(cc(OCC(=O)NCc4ccncc4)c12)OC(C)(C)CC3 | . | . | . | . | .
NC(=O)c1ncn([C@@H]2O[C@H](C(=O)N[C@H](Cc3ccccc3)C(=O)N3CCN(c4ccc(Cl)cn4)CC3)[C@@H](O)[C@H]2O)n1 | . | . | / | . | .
Cc1csc(=O)n1CCC(=O)OCC(=O)Nc1ccc(C(N)=O)cc1 | . | . | 23.1 | . | .
CCn1c(C)nnc1SCC(=O)NC1CCCCCC1 | . | . | 27 | . | .
O=C(NC1CCc2ccccc21)c1cc(-c2ccc(Cl)cc2)nc2ccccc12 (stereo unspecified) | . | . | / | . | .
Cc1ccc(C)c(S(=O)(=O)NCc2ccc(C(=O)N3CCC(Cc4ccccc4)CC3)cc2)c1 | . | . | 45 | . | .
CN(Cc1ccccc1)C(=O)c1nc[nH]c1C(=O)N1CCN(C(=O)OC(C)(C)C)CC1 | . | . | 37 | . | .
Cc1ccccc1N1CCN(C(=O)CCn2nnc3ccccc32)CC1 | . | . | / | . | .
O=C(Nc1cccc(S(=O)(=O)N2CCCCC2)c1)c1ccc([N+](=O)[O-])o1 | . | . | 36 | . | .
